± gives the standard deviation of the averaged measurements.

The test system of one experiment is IL-6-GFP PC-9GR. Briefly: cell viability (CCK-8 OD) relative to DMSO control (fraction of control); higher = more viable cells. To be noted: compound concentration: 10 uM; treatment time: 48 h. The method in brief:
(§1)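 In 96-well plates, 3000 cells/well of PC-9 or PC-9GR lung cancer cells with lentiviral IL-6-GFP overexpression received each compound of a purchased 510-compound library at a final 10 μM for 48 h. Viability, measured by CCK-8 absorbance, is each well's optical density relative to the vehicle control well. Data come from two independent replicates.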

Another experiment has as its system IL-6-GFP PC-9. The experiment is described as above. Particulars: compound concentration: 10 uM; treatment time: 48 h. The method in brief:
as §1

On to `O=c1oc2cc(O)ccc2s1` [Tioxolone], for which the cell viability in the experiment on IL-6-GFP PC-9GR amounted to 1.06 ± 0.041; in the experiment with IL-6-GFP PC-9, 1.121 ± 0.0078.
Turning to `O=C(O)CCc1nc(-c2ccccc2)c(-c2ccccc2)o1` [Oxaprozin], the cell viability in the experiment on IL-6-GFP PC-9GR was 0.9414 ± 0.0067; with IL-6-GFP PC-9, 0.543 ± 0.2.
For the compound `Nc1nc(=O)c2c([nH]1)NCC(CNc1ccc(C(=O)NC(CCC(=O)[O-])C(=O)[O-])cc1)N2C=O.O.O.O.O.O.[Ca+2]` (stereo not given) [Leucovorin Calcium Pentahydrate], the values for the cell viability with IL-6-GFP PC-9GR and in the experiment with IL-6-GFP PC-9 were 1.25 ± 0.17 and 1.16 ± 0.28, respectively.
Regarding `Cn1c(=O)cc(N2CCCC(N)C2)n(Cc2ccccc2C#N)c1=O` (stereo not given) [Alogliptin], the results for the cell viability with IL-6-GFP PC-9GR and in the experiment with IL-6-GFP PC-9 were 0.0419 ± 0.21 and 1.29 ± 0.11, respectively.
For `Cc1ccc(Cl)c(Nc2ccccc2C(=O)[O][Na])c1Cl` [Meclofenamate Sodium], in that order: 0.983 ± 0.054 and 1.02 ± 0.11.
For `CCOc1ccc(Cc2cc(C34OCC(CO)(O3)C(O)C(O)C4O)ccc2Cl)cc1` (stereo not given) [Ertugliflozin], in that order: 1.43 ± 0.46 and 0.987 ± 0.16.
Take `C=CC(=O)Nc1cc(Nc2nccc(-c3cn(C)c4ccccc34)n2)c(OC)cc1N(C)CCN(C)C.CS(=O)(=O)O` [Osimertinib mesylate]: the figures for the cell viability in the experiment with IL-6-GFP PC-9GR and with IL-6-GFP PC-9 were 0.206 ± 0.046 and 0.298 ± 0.12, respectively.
For `CC1(C)SC2C(NC(=O)C(c3ccccc3)S(=O)(=O)[O-])C(=O)N2C1C(=O)[O-].[Na+].[Na+]` (stereo not given) [Sulbenicillin Sodium], in that order: 0.802 ± 0.17 and 0.857 ± 0.019.
For the compound `COc1ccc2cc(C(C)C(=O)O)ccc2c1` (stereo not given) [Naproxen], the cell viability in the experiment on IL-6-GFP PC-9GR worked out at 1.5 ± 0.37; in the experiment on IL-6-GFP PC-9 it was 1.08 ± 0.16.
Consider `O=C([O-])Cc1ccccc1Nc1c(Cl)cccc1Cl.[Na+]` [Diclofenac Sodium], for which the cell viability came to 1.3 ± 0.039 in the experiment with IL-6-GFP PC-9GR and 1.09 ± 0.084 in the experiment on IL-6-GFP PC-9.
In the case of `COc1ccc(-c2ccc3cc(C(=O)O)ccc3c2)cc1C12CC3CC(CC(C3)C1)C2` [Adapalene], the cell viability in the experiment with IL-6-GFP PC-9GR came to 1.15 ± 0.15; in the experiment on IL-6-GFP PC-9 it was 0.765 ± 0.3.
For `Nc1ccc(S(=O)(=O)Nc2ccnn2-c2ccccc2)cc1` [Sulfaphenazole], in that order: 1.15 ± 0.36 and 1.29 ± 0.11.
Turning to `O=S1(=O)CCN(CN2CCS(=O)(=O)NC2)CN1` [Taurolidine], the cell viability worked out at 1.22 ± 0.27 with IL-6-GFP PC-9GR and 1.234 ± 0.011 in the experiment on IL-6-GFP PC-9.
`CN(C)N=Nc1[nH]cnc1C(N)=O` [Dacarbazine]: the cell viability worked out at 0.95 ± 0.14 in the experiment with IL-6-GFP PC-9GR and 0.8338 ± 0.005 in the experiment with IL-6-GFP PC-9.
`COc1ccc(S(=O)(=O)N(C(C)=O)c2ccccc2/C=C/c2cc[n+]([O-])cc2)cc1`: the cell viability worked out at 0.674 ± 0.091 with IL-6-GFP PC-9GR and 0.753 ± 0.018 in the experiment with IL-6-GFP PC-9.
Consider `C=C1CCC2C(C)(COC(=O)CCC(=O)O)C(OC(=O)CCC(=O)O)CCC2(C)C1/C=C/C1=CCOC1=O` (stereo not given) [Dehydroandrographolide Succinate], for which the figures for the cell viability in the experiment with IL-6-GFP PC-9GR and in the experiment on IL-6-GFP PC-9 were 0.966 ± 0.062 and 1.16 ± 0.016, respectively.
The corresponding values for `COc1ccc2cc1Oc1ccc(cc1)CC1c3c(cc4c(c3Oc3cc5c(cc3OC)CCN(C)C5C2)OCO4)CCN1C` (stereo not given) [Cepharanthine] are 0.8242 ± 0.0069 and 0.73 ± 0.15.
For `CCC(C(=O)O)c1ccc(N2Cc3ccccc3C2=O)cc1` (stereo not given) [Indobufen], in that order: 0.908 ± 0.059 and 1.11 ± 0.049.
For the compound `Clc1ccc(C(c2ccccc2Cl)C(Cl)Cl)cc1` (stereo not given) [Mitotane], the cell viability was 1.2 ± 0.1 in the experiment with IL-6-GFP PC-9GR and 0.958 ± 0.05 with IL-6-GFP PC-9.
The corresponding values for `O=C(OCC1OC(OC(=O)c2cc(O)c(O)c(OC(=O)c3cc(O)c(O)c(O)c3)c2)C(OC(=O)c2cc(O)c(O)c(OC(=O)c3cc(O)c(O)c(O)c3)c2)C(OC(=O)c2cc(O)c(O)c(OC(=O)c3cc(O)c(O)c(O)c3)c2)C1OC(=O)c1cc(O)c(O)c(OC(=O)c2cc(O)c(O)c(O)c2)c1)c1cc(O)c(O)c(OC(=O)c2cc(O)c(O)c(O)c2)c1` (stereo not given) [Tannic acid] are 1.05 ± 0.11 and 1.2 ± 0.23.
Regarding `O=C(NCC1CN(c2ccc(N3CCOCC3=O)cc2)C(=O)O1)c1ccc(Cl)s1` (stereo not given) [Rivaroxaban], the cell viability with IL-6-GFP PC-9GR turned out to be 0.949 ± 0.11; in the experiment on IL-6-GFP PC-9 it was 0.98 ± 0.11.
In the case of `O=C([O-])Cc1ccccc1Nc1c(Cl)cccc1Cl.[K+]` [Diclofenac Potassium], the cell viability was 1.25 ± 0.21 in the experiment on IL-6-GFP PC-9GR and 1.13 ± 0.18 with IL-6-GFP PC-9.
For the compound `Cc1ccc(C(C)C)cc2c(C)ccc1-2` [Guaiazulene], the cell viability was found to be 0.98 ± 0.15 in the experiment with IL-6-GFP PC-9GR and 0.275 ± 0.37 in the experiment with IL-6-GFP PC-9.
For `COc1cc2nccc(Oc3ccc(NC(=O)NC4CC4)c(Cl)c3)c2cc1C(N)=O.CS(=O)(=O)O` [lenvatinib Mesylate], the cell viability in the experiment on IL-6-GFP PC-9GR worked out at 1.15 ± 0.17; in the experiment with IL-6-GFP PC-9, 0.265 ± 0.16.
The corresponding values for `C=CC(=O)Nc1cc(Nc2nccc(-c3cn(C)c4ccccc34)n2)c(OC)cc1N(C)CCN(C)C` [Osimertinib (AZD9291)] are 0.225 ± 0.073 and 0.372 ± 0.059.

The values above are taken from the supplement of paper PMC8866396.
